Test results taken from PubChem BioAssay (NCI).
The panel holds about 79,000 compounds, 15% with a hit somewhere; the sample as a whole holds those more often. The source made the active and inactive calls. Cut-off read from the data, not from the text of the source: active = growth inhibition above about 70%; inactive = the rest.

How the values were obtained:
[1] = NCI Yeast Anticancer Drug Screen. Data for the wt1 strain (AID 149);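 note: 0% = growth of vehicle-treated wt1 cultures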; settings: S. cerevisiae wt1 strain (SPY 50644) growth inhibition, active compounds read high
How it was run: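 wt1 strain grown with compound or vehicle; inhibition taken from the growth difference.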

[2] = NCI Yeast Anticancer Drug Screen. Data for the rad50EPP+ strain (AID 151);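 note: 0% = growth of vehicle-treated control cultures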; settings: S. cerevisiae rad50 mutant strain, active compounds read high
How it was run: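 Compounds were applied to the rad50EPP+ yeast strain, which bears a defined DNA repair alteration, and growth inhibition was determined relative to vehicle-treated cultures.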

[3] = NCI Yeast Anticancer Drug Screen. Data for the mgt1 strain (AID 153); settings: S. cerevisiae mgt1 mutant growth inhibition, active compounds read high
How it was run: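 Strain: mgt1 yeast, one of a set carrying defined DNA damage repair or cell cycle control alterations. Compound-treated growth compared with vehicle.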

[4] = NCI Yeast Anticancer Drug Screen. Data for the rad50 strain (AID 155);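 note: 0% = growth of vehicle-only cultures of the same strain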; settings: S. cerevisiae rad50 strain growth inhibition, active compounds read high
How it was run: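 DNA repair mutant yeast, compound exposure, growth read-out; inhibition is taken relative to vehicle.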

[5] = NCI Yeast Anticancer Drug Screen. Data for the mec2-1 strain (AID 157); settings: S. cerevisiae mec2-1 strain, active compounds read high
How it was run: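 Strain: mec2-1 (DNA repair/cell cycle alteration). Compound exposure, then growth measured; inhibition expressed relative to vehicle.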

[6] = NCI Yeast Anticancer Drug Screen. Data for the sgs1 mgt1 strain (AID 161);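 note: 0% = growth of cultures given vehicle only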; settings: S. cerevisiae sgs1 mgt1 strain, active compounds read high
How it was run: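 Mutant yeast exposed to compound; growth scored against vehicle-only wells.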

[7] = NCI Yeast Anticancer Drug Screen. Data for the CLN2oe strain (AID 163);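 note: 0% = growth of vehicle-only control cultures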; settings: S. cerevisiae CLN2oe strain, active compounds read high
How it was run: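 Growth of a genetically modified yeast strain is measured after compound exposure and compared with cultures given vehicle alone.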

[8] = NCI Yeast Anticancer Drug Screen. Data for the cln2 rad14 strain (AID 165);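 note: 0% = growth equal to vehicle treated cultures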; settings: S. cerevisiae cln2 rad14 strain, active compounds read high
How it was run: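 Compounds are applied to the cln2 rad14 yeast strain, and growth is then compared with that of vehicle-treated cultures to give inhibition.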

[9] = NCI Yeast Anticancer Drug Screen. Data for the bub3 strain (AID 167); settings: S. cerevisiae bub3 mutant strain, active compounds read high
How it was run: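 In this screen, a yeast mutant lacking normal mitotic checkpoint function is challenged with compound. Relative growth versus vehicle gives the inhibition value.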

[10] = NCI Yeast Anticancer Drug Screen. Data for the wt2 strain (AID 169);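 note: 0% = growth of vehicle-treated yeast cultures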; settings: S. cerevisiae wt2 strain growth inhibition, active compounds read high
How it was run: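 This strain belongs to a panel of yeast strains with defined genetic alterations in DNA damage repair or cell cycle control. Compounds are applied, and growth inhibition is measured against vehicle-treated cultures.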

[11] = NCI Yeast Anticancer Drug Screen. Data for the mlh1 strain (AID 171);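 note: 0% = growth of vehicle-treated control cultures of the same strain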; settings: S. cerevisiae mlh1 strain growth inhibition, active compounds read high
How it was run: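 Growth of the mutant yeast strain after compound exposure, expressed as inhibition relative to vehicle-only controls.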

[12] = NCI Yeast Anticancer Drug Screen. Data for the sgs1 strain (AID 173);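 note: 0% = growth of vehicle-only control cultures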; settings: S. cerevisiae sgs1 mutant, active compounds read high
How it was run: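 Growth of a yeast strain bearing a defined genetic alteration is measured after compound treatment. Inhibition is expressed relative to vehicle-only controls.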

[13] = NCI Yeast Anticancer Drug Screen. Data for the mlh1 rad18 strain (AID 175); settings: S. cerevisiae mlh1 rad18 strain growth inhibition, active compounds read high
How it was run: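 Read-out is yeast growth inhibition, calculated against vehicle-only controls. The compound was applied to a strain engineered with DNA damage repair alterations.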

[14] = NCI Yeast Anticancer Drug Screen. Data for the rad18 strain (AID 177); settings: S. cerevisiae rad18 mutant growth inhibition, active compounds read high
How it was run: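 Growth of the mutant yeast strain after compound exposure, normalised to vehicle-only cultures.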

[15] = NCI Yeast Anticancer Drug Screen. Data for the rad14 strain (AID 159);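 note: 0% = growth of vehicle-treated control cultures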; settings: S. cerevisiae rad14 strain growth inhibition, active compounds read high
How it was run: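 DNA repair-defective yeast, compound-exposed; % growth inhibition derived by comparison with vehicle-treated controls.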

[16] = at 5.0 µM (retest, dose inferred, filed as 0.5)
[17] = at 50.0 µM (retest, dose inferred, filed as 5.0)

Measured: growth inhibition

COC(=O)CSSCc1ccc([N+](=O)[O-])cc1
active: [1]; at 100.0 µM 83% | [2]; at 11.0 µM 70% | [2]; at 33.0 µM 93% | [2]; at 100.0 µM 98% | [3]; at 100.0 µM 98% | [4]; at 33.0 µM 85% | [4]; [17] 97% | [4]; at 50.0 µM 97.3% | [4]; at 100.0 µM 97% | [5]; [17] 96% | [5]; at 50.0 µM 96% | [5]; at 100.0 µM 97% | [6]; [17] 97% | [6]; at 50.0 µM 94.7% | [7]; at 100.0 µM 95% | [8]; [17] 89% | [8]; at 50.0 µM 93.6% | [9]; at 33.0 µM 71% | [9]; [17] 98% | [9]; at 50.0 µM 96% | [9]; at 100.0 µM 97% | [10]; at 100.0 µM 98% | [11]; at 100.0 µM 99% | [12]; at 33.0 µM 87% | [12]; at 100.0 µM 99% | [13]; [17] 98% | [13]; at 50.0 µM 94.4% | [14]; at 33.0 µM 83% | [14]; at 100.0 µM 97%
inactive: [1]; at 1.2 µM -1% | [1]; at 3.7 µM -2% | [1]; at 11.0 µM 3% | [1]; at 33.0 µM 24% | [2]; at 1.2 µM -2% | [2]; at 3.7 µM 13% | [3]; at 1.2 µM -1% | [3]; at 3.7 µM 1% | [3]; at 11.0 µM 16% | [3]; at 33.0 µM 44% | [4]; at 1.2 µM 4% | [4]; at 3.7 µM 20% | [4]; [16] 15% | [4]; at 11.0 µM 47% | [5]; at 1.2 µM -2% | [5]; at 3.7 µM 2% | [5]; [16] -8% | [5]; at 11.0 µM 14% | [5]; at 33.0 µM 37% | [6]; [16] 38% | [7]; at 1.2 µM -1% | [7]; at 3.7 µM -6% | [7]; at 11.0 µM 7% | [7]; at 33.0 µM 43% | [8]; [16] -10% | [9]; at 1.2 µM 1% | [9]; at 3.7 µM 5% | [9]; [16] 43% | [9]; at 11.0 µM 24% | [10]; at 1.2 µM 1% | [10]; at 3.7 µM -3% | [10]; at 11.0 µM 22% | [10]; at 33.0 µM 34% | [11]; at 1.2 µM -4% | [11]; at 3.7 µM 9% | [11]; at 11.0 µM 31% | [11]; at 33.0 µM 67% | [12]; at 1.2 µM -20% | [12]; at 3.7 µM -24% | [12]; at 11.0 µM 33% | [13]; [16] 69% | [14]; at 1.2 µM -2% | [14]; at 3.7 µM 19% | [14]; at 11.0 µM 48%

Brc1ccc(-c2cc3c(cc2C2SCCS2)OCO3)cc1
active: [6]; [17] 70% | [9]; [17] 74% | [12]; at 100.0 µM 76% | [13]; [17] 76%
inactive: [1]; at 1.2 µM -24% | [1]; at 3.7 µM -17% | [1]; at 11.0 µM -26% | [1]; at 33.0 µM -14% | [1]; at 100.0 µM -7% | [2]; at 1.2 µM -4% | [2]; at 3.7 µM -10% | [2]; at 11.0 µM 9% | [2]; at 33.0 µM 29% | [2]; at 100.0 µM 51% | [3]; at 1.2 µM -52% | [3]; at 3.7 µM -45% | [3]; at 11.0 µM -36% | [3]; at 33.0 µM -6% | [3]; at 100.0 µM 50% | [4]; at 1.2 µM -23% | [4]; at 3.7 µM -13% | [4]; [16] -19% | [4]; at 11.0 µM -13% | [4]; at 33.0 µM 14% | [4]; [17] 48% | [4]; at 50.0 µM 63.8% | [4]; at 100.0 µM 30% | [5]; at 1.2 µM -29% | [5]; at 3.7 µM -29% | [5]; [16] -57% | [5]; at 11.0 µM -31% | [5]; at 33.0 µM -27% | [5]; [17] 11% | [5]; at 50.0 µM 22.2% | [5]; at 100.0 µM -15% | [15]; at 1.2 µM -35% | [15]; at 3.7 µM -24% | [15]; at 11.0 µM -30% | [15]; at 33.0 µM -7% | [15]; at 100.0 µM 25% | [6]; [16] -18% | [6]; at 50.0 µM 66.6% | [7]; at 1.2 µM -18% | [7]; at 3.7 µM -25% | [7]; at 11.0 µM -28% | [7]; at 33.0 µM -10% | [7]; at 100.0 µM 13% | [8]; [16] 9% | [8]; [17] 32% | [8]; at 50.0 µM 21.1% | [9]; at 1.2 µM -16% | [9]; at 3.7 µM -8% | [9]; [16] 5% | [9]; at 11.0 µM -15% | [9]; at 33.0 µM 2% | [9]; at 50.0 µM 44.9% | [9]; at 100.0 µM 22% | [10]; at 1.2 µM -1% | [10]; at 3.7 µM -11% | [10]; at 11.0 µM -15% | [10]; at 33.0 µM 13% | [10]; at 100.0 µM 43% | [11]; at 1.2 µM -24% | [11]; at 3.7 µM -23% | [11]; at 11.0 µM -28% | [11]; at 33.0 µM 18% | [11]; at 100.0 µM 63% | [12]; at 1.2 µM 3% | [12]; at 3.7 µM 9% | [12]; at 11.0 µM 5% | [12]; at 33.0 µM 52% | [13]; [16] -8% | [13]; at 50.0 µM 33.5% | [14]; at 1.2 µM -23% | [14]; at 3.7 µM -27% | [14]; at 11.0 µM -29% | [14]; at 33.0 µM 20% | [14]; at 100.0 µM 56%
